# Activity calls are given as the source filed them. Calls follow the shape of the dose curve; as a rule, active = well fitted curve in the direction sought with a large enough effect in the repeat runs; inconclusive = weak or mixed curves; inactive = flat fitted curve, though single readings scatter.
# Assay: qHTS assay to test for compound auto fluorescence at 535 nm (green) in HepG2 cell free culture (AID 720686)
# Settings: Cell-free medium, green autofluorescence 485/535 nm; series mostly up to 91.3 µM
# Description: U.S. Tox21 Program National Center for Advancing Translational Sciences [NCATS] NIH Chemical Genomics Center [NCGC] U.S. Environmental Protection Agency [EPA] National Institutes of Environmental Health Sciences [NIEHS] National Toxicology Program [NTP] U.S. Food and Drug Administration [FDA] Tox21 Assay Overview: Compound auto fluorescence often interferes with screening of the compound library against various biological targets and signaling pathways. Some of these compounds may have fluorophoric properties. Such properties may interfere with the assay outputs resulting in false positives and/or negatives. To decrease such complications and ensure the compound activities are relevant in terms of biological response, the Tox21 10K compound library was screened for auto fluorescence. From the fluorophores used as reporter signals in our screening assays, the auto fluorescence equivalencies of compounds against three fluorophores have been evaluated: Triamterene, Fluorescein and Rose Bengal sodium for blue, green and red fluorescence, respectively. The fluorescence intensities were measured using Excitation/Emission wavelengths at 405/460nm, 485/535nm and 540/590nm for blue, green and red labels, respectively. This assay includes the green fluorescence data.
# Tox21 Assay Protocol Summary: 5 uL of culture medium (MEM containing 10% FBS) per well was dispensed into black wall/clear bottom 1536-well plates using a Multidrop Combi Dispenser (ThermoFisher Scientific, Waltham, MA). After 23 nL compound or DMSO vehicle was transferred into assay plate by a pintool work station (Kalypsys, San Diego, CA), fluorescence intensities in the assay plates were measured by an Envision (PerkinElmer, Shelton, CT) plate reader using three labels for measuring blue, green and red fluorescence at […] 460, 535 and 590nm respectively.
# % is scaled to controls: 0 for no effect and ±100 for the full control effect.
Compound,outcome,"fluorescence, % of fluorescein control"
CCCCCCC(O)CCCCCCCCCCC(=O)OC (stereo not given),inactive,–
O=C(CCS)OCC(COC(=O)CCS)(COC(=O)CCS)COC(=O)CCS,inactive,–
c1ccc(CNc2ncnc3c2ncn3C2CCCCO2)cc1 (stereo not given),inactive,–
O=C(O)c1cccc(Oc2ccccc2)c1,inactive,–
COC(OC)OC,inactive,–
O[C@@H](CNC[C@H](O)[C@H]1CCc2cc(F)ccc2O1)[C@@H]1CCc2cc(F)ccc2O1,inactive,–
CC(C)N=C=NC(C)C,inactive,–
O=P(O)(O)Oc1ccccc1,inactive,–
CC(C(=O)O)c1ccc(C(=O)c2cccs2)cc1 (stereo not given),–,-0.0792% [at 18.6 µM] (inactive)
Cc1ccc2c(c1[N+](=O)[O-])C(=O)c1ccccc1C2=O,inactive,–
CCCCCCCCCCCCCOS(=O)(=O)O,inactive,–
CC1CCc2nccnc21 (stereo not given),inactive,–
CC(C)N(C)C,inactive,–
CS(=O)(=O)c1ccc([C@@H](C[C@H]2CCC(=O)C2)C(=O)Nc2cnccn2)cc1Cl,inactive,–
c1ccc2sc(SSc3nc4ccccc4s3)nc2c1,inactive,–
CC(C)Cc1ccc(CC(=O)O)cc1,inactive,–
O=C1NC(=O)c2cccc3cccc1c23,inactive,–
Nc1ccc(N=Nc2ccc(N)cc2)cc1,inactive,–
CC(CN(CCN(CC(C)OCCO)CC(C)OCCO)CC(C)OCCO)OCCO (stereo not given),inactive,–
Nc1ccc(NC(=O)c2ccc(N)cc2)cc1,inactive,–

Compound,outcome,"fluorescence, % of fluorescein control"
O=C(O)/C=C/c1ccc(O)c(O)c1,inactive,–
C1=CCC2CC=CC2C1 (stereo not given),inactive,–
CC(C)(C)S,inactive,–
CCCCCc1ccco1,inactive,–
CCN(CC)C(=O)/C(C#N)=C/c1cc(O)c(O)c([N+](=O)[O-])c1,inactive,–
O=C(C(=O)c1ccco1)c1ccco1,inactive,–
CNc1c2c(nn1C)CCCC2,inactive,–
ClC1=C(Cl)C1(Cl)Cl,inactive,–
CC(=O)OCCC(C)CC(C)(C)C (stereo not given),inactive,–
Nc1nc(-c2ccc([N+](=O)[O-])cc2)cs1,inactive,–
Cc1ccc(N(CC2=NCCN2)c2cccc(O)c2)cc1,inactive,–
CCN(CC)CCOc1ccccc1C(=O)CCc1ccccc1,inactive,–
Cc1ccc(Nc2c(F)cccc2Cl)c(CC(=O)O)c1,inactive,–
O=[N+]([O-])C1(Br)COCOC1,inactive,–
CC(C)C(=O)OCCOc1ccccc1,inactive,–
CNCc1ccc(NC(=O)c2c[nH]c3c2C(=O)CCC3)cc1,inactive,–
Cc1ccc(S(=O)(=O)NC(=O)NC2CCCCC2)cc1,inactive,–
OCC(CO)n1cnc(-c2ccc(F)cc2)c1-c1ccnc(Oc2ccccc2)n1,inactive,–
CCN(CC)CCOC(=O)C(c1ccccc1)c1ccccc1,inactive,–
COc1cc(NCc2ccc3nc(N)nc(N)c3c2C)cc(OC)c1OC,inactive,–
